SIRT5 block: SIRT5 desuccinylase inhibitors, primary screen, biochemical, fluorescence imaging, single point, set 5 | NAD-dependent protein deacylase sirtuin-5, mitochondrial (Homo sapiens), Q9NXA8 | Purified SirT5, succinyl-peptide AMC, trypsin-coupled fluorescence | inhibition, % at 15 µM | 1.1% of 330,000 active; in the data active means inhibition above about 15%
PDI turbidity: inhibitors of human PDI, primary screen, biochemical, turbidity, single point, plate reader; Protein disulfide-isomerase (Homo sapiens), P07237; PDI insulin aggregation turbidity, A650, 90 min; inhibition, % at 10 µM; 0.052% of 350,000 active; AID 588391, 2011;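 active means mean inhibition across replicates of 30% or more, whatever share of single replicates reach that level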
ERp5 inh: inhibitors of ERp5-driven insulin aggregation, primary screen, biochemical, turbidity, absorbance 650 nm, single point. 90 min. 0.05% of 350,000 active. AID 651711, 2012. inhibition, % at 9.99 µM. Protein disulfide-isomerase A6 (Homo sapiens), Q15084;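 active means mean replicate inhibition above about 25%, with every replicate also reaching it, limit read from the data, passing the limit was not always enough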
HDAC3 inhib: HDAC3 deacetylase inhibitors, primary screen, biochemical, fluorescence, cell-free homogeneous | Histone deacetylase 3 (Homo sapiens), O15379 | recombinant HDAC3, fluorogenic peptide/trypsin coupled | inhibition, % at 8.3 µM | 0.15% of 320,000 active | AID 2718, 2010; in the data active means inhibition above about 26%, passing the limit was not always enough
ERAP1 inh: human ERAP1 aminopeptidase inhibitors, primary screen, biochemical, single point, plate reader | 0.15% of 340,000 active | recombinant ERAP1, Leu-AMC fluorescence, 60 min | Endoplasmic reticulum aminopeptidase 1 (Homo sapiens), Q9NZ08 | inhibition, % at 10.7 µM | AID 652197, 2013;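 active means mean replicate inhibition of at least 30%, or all replicates individually reaching that 30% level; inactive means mean below 30% and not every replicate reaching it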
Target sequence (Q9NZ08 whole entry, looked up): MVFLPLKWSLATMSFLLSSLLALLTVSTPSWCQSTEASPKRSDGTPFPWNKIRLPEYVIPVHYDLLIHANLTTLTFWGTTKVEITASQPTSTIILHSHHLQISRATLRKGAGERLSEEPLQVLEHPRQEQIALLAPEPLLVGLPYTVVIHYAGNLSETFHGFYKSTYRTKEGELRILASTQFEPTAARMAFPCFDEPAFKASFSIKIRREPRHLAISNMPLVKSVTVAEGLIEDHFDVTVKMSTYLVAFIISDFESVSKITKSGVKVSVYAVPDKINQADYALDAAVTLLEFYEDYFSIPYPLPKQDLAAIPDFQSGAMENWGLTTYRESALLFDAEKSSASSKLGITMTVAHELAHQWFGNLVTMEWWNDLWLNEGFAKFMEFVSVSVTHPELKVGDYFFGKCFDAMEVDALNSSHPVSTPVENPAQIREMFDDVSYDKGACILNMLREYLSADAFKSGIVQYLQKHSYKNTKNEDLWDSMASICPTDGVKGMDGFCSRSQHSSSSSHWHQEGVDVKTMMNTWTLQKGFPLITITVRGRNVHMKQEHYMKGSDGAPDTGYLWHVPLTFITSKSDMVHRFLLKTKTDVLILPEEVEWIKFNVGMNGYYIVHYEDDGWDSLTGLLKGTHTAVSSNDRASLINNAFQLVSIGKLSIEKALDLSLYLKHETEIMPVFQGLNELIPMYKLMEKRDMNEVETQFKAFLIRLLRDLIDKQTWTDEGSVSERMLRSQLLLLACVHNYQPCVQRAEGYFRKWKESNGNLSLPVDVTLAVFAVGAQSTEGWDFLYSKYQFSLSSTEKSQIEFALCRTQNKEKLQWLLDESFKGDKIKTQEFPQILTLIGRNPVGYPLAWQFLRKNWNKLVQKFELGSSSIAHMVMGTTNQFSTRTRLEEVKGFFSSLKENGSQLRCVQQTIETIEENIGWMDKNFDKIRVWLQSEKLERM
Each line names hits and unclear results; the compound was inactive in the other large screens; ! = a repeat was not active. Only a selection was taken, and hits are over-represented in it overall.

COc1ccc(C#Cc2ccc3c(c2)[C@H]2[C@H](CCN2C(=O)NC(C)C)[C@H](CO)N3C)cc1	none (no result: PDI turbidity, HDAC3 inhib)
CN1C(=O)c2cc(NS(C)(=O)=O)ccc2OC[C@H]2O[C@H](CC(=O)NCc3ccc(-c4ccccc4)cc3)CC[C@@H]21	none (no result: PDI turbidity, HDAC3 inhib, ERAP1 inh)
COc1ccc(CCNC(=O)Cn2ccc3c(OC)cccc3c2=O)cc1OC	SIRT5 block 21 (no result: ERAP1 inh)
COc1ccc(C(=O)N2CCN(C(=O)c3cc(OC)c(OC)c(OC)c3)CC2)cc1	none (no result: SIRT5 block, ERp5 inh, ERAP1 inh)
CCCN1[C@@H]2c3cccc(=O)n3C[C@H]1[C@H](CO)[C@H]2C(=O)N[C@H](C)c1ccccc1	none (no result: PDI turbidity, HDAC3 inhib)
Cc1ccc(S(=O)(=O)N(C)C)cc1NC(=O)COC(=O)C1(c2ccccc2)CC1	ERp5 inh 28
CC(C)NC(=O)N[C@@H]1C=C[C@H](CC(=O)N2CCCCC2)O[C@@H]1CO	none (no result: PDI turbidity, HDAC3 inhib)
C[C@@H]1CCCCO[C@H](CN(C)C(=O)c2ccccc2)[C@@H](C)CN([C@H](C)CO)C(=O)c2cc(NS(C)(=O)=O)ccc2O1	none (no result: PDI turbidity, HDAC3 inhib)
CCN1CCN(CC(=O)Nc2nc3ccccc3s2)CC1	none
CCNC(=O)C[C@H]1CC[C@H]2[C@@H](COC[C@@H](O)CN2C(=O)Nc2ccc(C(F)(F)F)cc2)O1	SIRT5 block 64 (no result: PDI turbidity, HDAC3 inhib)
COCC(=O)Nc1ccc2c(c1)[C@H]1C[C@H](CC(=O)NCc3cccc(F)c3)O[C@H](CO)[C@H]1O2	none (no result: PDI turbidity, HDAC3 inhib)
Cc1c(C)c2ccc(OCC(=O)N[C@@H](Cc3ccccc3)C(=O)O)cc2oc1=O	none (no result: PDI turbidity)
O=C1c2ccccc2NC(c2cccc(O)c2)N1NS(=O)(=O)c1ccccc1 (stereo not drawn)	ERAP1 inh 38.4
CCCn1cc(S(=O)(=O)c2ccc(C)cc2)c(=O)c2cc(OC)ccc21	none
CCN(C[C@@H]1[C@@H](c2ccccc2)[C@H](CO)N1C(=O)C1CC1)C(=O)NC1CCCC1	SIRT5 block 32 (no result: PDI turbidity, HDAC3 inhib)
O=C(C[C@H]1CC[C@H]2[C@@H](COC[C@H](O)CN2S(=O)(=O)c2ccc(F)cc2)O1)NCC1CC1	none (no result: PDI turbidity, HDAC3 inhib)
C[C@@H]1CN([C@H](C)CO)C(=O)c2cc(NS(=O)(=O)c3cn(C)cn3)ccc2O[C@H]1CN(C)C(=O)Nc1ccccc1	SIRT5 block 23!
COc1cccc(CNC(=O)[C@H]2[C@H](CO)[C@H]3Cn4c(ccc(-c5cccnc5)c4=O)[C@@H]2N3C(C)=O)c1	none (no result: PDI turbidity, HDAC3 inhib)
O=C(C[C@H]1CC[C@@H]2[C@H](COC[C@@H](O)CN2S(=O)(=O)c2ccccc2)O1)NCC1CCCCC1	SIRT5 block 100 (no result: PDI turbidity, HDAC3 inhib)
C[C@@H]1CN([C@@H](C)CO)C(=O)c2cc(NC(=O)CCN3CCOCC3)ccc2O[C@@H]1CN(C)Cc1ccc2c(c1)OCO2	none (no result: PDI turbidity, HDAC3 inhib)
Cc1ccc(S(=O)(=O)N(C)C[C@@H]2OCCCC[C@@H](C)Oc3ccc(NC(=O)CCC(F)(F)F)cc3C(=O)N([C@@H](C)CO)C[C@H]2C)cc1	none (no result: PDI turbidity, HDAC3 inhib)
CN(C)CCOC(=O)NCC12CC3CC(CC(C3)C1)C2	SIRT5 block 21
C[C@@H](O)C#Cc1ccc([C@@H]2[C@H]3CN(C(=O)c4cccc(F)c4)CCCCN3[C@H]2CO)cc1	SIRT5 block 23 (no result: PDI turbidity, HDAC3 inhib, ERAP1 inh)
CN(C)c1ccc(C2Nc3ccccc3C(=O)N2NS(C)(=O)=O)cc1 (stereo not drawn)	SIRT5 block 31.4
C[C@@H]1CN([C@@H](C)CO)C(=O)c2cccc(NS(=O)(=O)c3ccc(F)cc3)c2O[C@H]1CN(C)C(=O)Nc1ccccc1	SIRT5 block 22 (no result: PDI turbidity, HDAC3 inhib)
Cc1cc(CNC(=O)Cc2c(F)cccc2Cl)nn1C	SIRT5 block 23
COc1cc(C(=O)N2CCNCC2)cc(OC)c1OC	SIRT5 block 21
O=C(O)c1ccccc1C(=O)N1N=C2/C(=C/c3cccc([N+](=O)[O-])c3)CCCC2C1c1cccc([N+](=O)[O-])c1 (stereo not drawn)	SIRT5 block 24
O=c1oc(CCO)cc2ccc(C#Cc3ccsc3)cc12	SIRT5 block 17
Cc1ccc(C(=O)COC(=O)CN2C(=O)C3C4CC(C(Br)C4Br)C3C2=O)cc1 (stereo not drawn)	SIRT5 block 102

Compound activity (PubChem)
